This passage reports Potency results from PubChem BioAssay (NCATS).

Records with an inconclusive call do not appear. The source made the active and inactive calls. Calls follow the shape of the dose curve; as a rule, active = well fitted curve in the direction sought with a large enough effect; inconclusive = small, poorly fitted or top-dose-only effect, or another doubt; inactive = no such curve, though single readings can be large; an effect the other way counts as inactive or inconclusive.

Experiment [1] can be described thus: S16 Schwann cell viability assay (CellTiter-Glo assay) (AID 624031).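 Also: native untransfected S16 rat Schwann cells; nearly all actives have a fitted effect of over 70% in size.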 The settings on record: S16 rat Schwann cells viability, 24 h; series mostly up to 57.5 µM. In short, it runs like this:
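Counter-screen for cytotoxicity: parental S16 rat Schwann cells lacking the PMP22 reporters, treated 24 h with compound, viability from cellular ATP by CellTiter-Glo luminescence, normalized to DMSO (0%) and no-cell wells.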

In experiment [2] the test system is CP217. Put plainly: qHTS profiling for inhibitors of Plasmodium falciparum proliferation (AID 504749). Also: nearly all actives have a fitted effect of over 60% in size. Also: potency is read from the fitted curve at half-maximal effect. The conditions noted are these: P. falciparum in erythrocytes, SYBR Green DNA, 72 h; series mostly up to 28.7 µM. In outline:
(§1)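 P. falciparum-infected erythrocytes (0.3% parasitemia, 2.5% hematocrit) incubated with compound 72 h at 37 C, 5% CO2. Parasite DNA detected by SYBR Green after lysis, overnight at room temperature; normalised to 0.29 uM artemisinin and DMSO.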
(qHTS replaces the single test concentration by a dilution series.)

Experiment [3] has as its system CP252. The experiment is described as above. The settings on record: P. falciparum in erythrocytes, SYBR Green DNA, 72 h; series mostly up to 28.7 µM. In outline: as §1
In experiment [4] the test system is CP256. The description is as above. The settings on record: P. falciparum in erythrocytes, SYBR Green DNA, 72 h; series mostly up to 28.7 µM. In outline: as §1
The subject of experiment [5] is CP265. The description is as above. The settings on record: P. falciparum in erythrocytes, SYBR Green DNA, 72 h; series mostly up to 28.7 µM. In short, it runs like this: as §1
The subject of experiment [6] is CP291. Described as above. The settings on record: P. falciparum in erythrocytes, SYBR Green DNA, 72 h; series mostly up to 28.7 µM. In short, it runs like this: as §1
The test system of experiment [7] is CP335. The experiment is described as above. The settings on record: P. falciparum in erythrocytes, SYBR Green DNA, 72 h; series mostly up to 28.7 µM. In short, it runs like this: as §1
In experiment [8] the test system is DFO2036. The description is as above. The conditions noted are these: P. falciparum in erythrocytes, SYBR Green DNA, 72 h; series mostly up to 28.7 µM. In outline: as §1
Experiment [9] relates to N140. The description is as above. The conditions noted are these: P. falciparum in erythrocytes, SYBR Green DNA, 72 h; series mostly up to 28.7 µM. In outline:
as §1

In experiment [10] the test system is P94_40. Described as above. The conditions noted are these: P. falciparum in erythrocytes, SYBR Green DNA, 72 h; series mostly up to 28.7 µM. In outline: as §1
For experiment [11], the system named is TAB113. The experiment is described as above. The settings on record: P. falciparum in erythrocytes, SYBR Green DNA, 72 h; series mostly up to 28.7 µM. In outline:
as §1

The subject of experiment [12] is 3D7. The description is as above. The conditions noted are these: P. falciparum in erythrocytes, SYBR Green DNA, 72 h; series mostly up to 28.7 µM. In short, it runs like this:
as §1

Experiment [13] relates to AS120. The experiment is described as above. The conditions noted are these: P. falciparum in erythrocytes, SYBR Green DNA, 72 h; series mostly up to 28.7 µM. In outline:
as §1

In experiment [14] the test system is CP194. Described as above. The settings on record: P. falciparum in erythrocytes, SYBR Green DNA, 72 h; series mostly up to 28.7 µM. In outline: as §1
For experiment [15], the system named is CP260. The description is as above. The settings on record: P. falciparum in erythrocytes, SYBR Green DNA, 72 h; series mostly up to 28.7 µM. In short, it runs like this: as §1
Experiment [16] relates to HB3. The description is as above. The conditions noted are these: P. falciparum in erythrocytes, SYBR Green DNA, 72 h; series mostly up to 28.7 µM. In short, it runs like this: as §1
The subject of experiment [17] is PAD. The experiment is described as above. The conditions noted are these: P. falciparum in erythrocytes, SYBR Green DNA, 72 h; series mostly up to 28.7 µM. In outline:
as §1

Experiment [18] relates to PC26. The experiment is described as above. The settings on record: P. falciparum in erythrocytes, SYBR Green DNA, 72 h; series mostly up to 28.7 µM. In short, it runs like this: as §1
The subject of experiment [19] is DIV14. The description is as above. The settings on record: P. falciparum in erythrocytes, SYBR Green DNA, 72 h; series mostly up to 28.7 µM. In outline:
as §1

The subject of experiment [20] is GB4. The experiment is described as above. The conditions noted are these: P. falciparum in erythrocytes, SYBR Green DNA, 72 h; series mostly up to 28.7 µM. In short, it runs like this: as §1

For the compound `O=C1CC2OCC=C3CN4CCC56c7ccccc7N1C5[C@H]2[C@H]3C[C@H]46` (stereo partly specified) (tested in a mixture with another compound), the Potency entry in experiment [1], in experiment [2], in experiment [3], in [4], in [5] and in [6] was “inactive” each time. For the same compound, the Potency result in experiment [7], in experiment [8], in experiment [9], in [10] and in experiment [11] was “inactive” in each case.

In the case of `CN(C)[C@@H](Cc1ccccc1)c1ccccc1`, the Potency result in experiment [1], in experiment [12], in experiment [13], in [14], in experiment [2] and in experiment [3] was “inactive” each time. For the same compound, the Potency entry in experiment [4], in experiment [15], in experiment [5], in experiment [6], in experiment [7] and in experiment [8] was “inactive” throughout. In addition, the Potency result in experiment [16], in experiment [9], in experiment [10], in experiment [17], in [18] and in experiment [11] was “inactive” in each case.

For `C#C[C@]1(O)CC[C@H]2[C@@H]3CCC4=CC(=O)CCC4(C)[C@H]3CCC21C` (stereo partly specified), the Potency entry in experiment [1], in experiment [12], in experiment [13], in experiment [14], in experiment [2] and in experiment [3] was “inactive” throughout. The Potency result in experiment [4], in [15], in [5], in experiment [6], in [7] and in experiment [8] was “inactive” each time. Also, the Potency result in experiment [19], in experiment [20], in experiment [16], in [9], in experiment [10] and in experiment [17] was “inactive” throughout. Moreover, the Potency result in experiment [18] and in experiment [11] was “inactive” each time.

Take `CCC(=O)OC1(c2ccccc2)CCN(C)CC1C` (stereo unspecified): the Potency result in experiment [1], in experiment [12], in [19], in experiment [16] and in [17] was “inactive” throughout. In [20], the Potency was 7.57 µM (active).

Turning to `CC1CC[C@@]2(NC1)OC1CC3C4CC[C@@H]5CC(O)CC[C@@]5(C)C4CC[C@]3(C)C1C2C` (stereo partly specified), the Potency result in [1], in experiment [12], in experiment [14], in experiment [3], in experiment [6] and in experiment [8] was “inactive” each time. For the same compound, in experiment [11], the Potency entry is “inactive”.

For `C=CC[C@]1(O)CCC2C3CCC4=CCCCC4C3CCC21C` (stereo partly specified), the Potency result in [12], in experiment [13], in experiment [14], in experiment [2], in experiment [3] and in experiment [4] was “inactive” each time. The Potency entry in experiment [15], in experiment [5], in experiment [6], in experiment [7], in experiment [8] and in [20] was “inactive” each time. The Potency result in experiment [9], in [17], in [18] and in experiment [11] was “inactive” in each case.

In the case of `CN(C)C1C(=O)C(C(N)=O)C(=O)C2(O)C(=O)C3C(=O)c4c(O)cccc4C(C)(O)C3C(O)C12` (stereo unspecified), the Potency result in [1], in [13], in [14], in experiment [2], in experiment [3] and in experiment [4] was “inactive” each time. Further, the Potency entry in experiment [5], in [9], in experiment [18] and in [11] was “inactive” throughout. Further, in [7], the Potency was 6.01 µM (active).

With `C[C@]12CC[C@H]3[C@@H](CC[C@@]45O[C@@H]4C(=O)C(C#N)C[C@]35C)[C@@H]1CC[C@@H]2O` (stereo partly specified), the Potency entry in experiment [1], in experiment [12], in experiment [15], in experiment [6], in experiment [7] and in experiment [19] was “inactive” in each case. The Potency entry in experiment [16], in experiment [10], in experiment [17] and in [18] was “inactive” each time.

`CC(C)CCC(=O)OC1CCC2C3CCC4=CC(=O)CC[C@]4(C)C3CC[C@]12C` (stereo partly specified): the Potency result in [14], in [19] and in experiment [20] was “inactive” in each case. The Potency in [4] is 7.94 µM (active); in [15] it was 11.2 µM (active); in [5], 7.94 µM (active); in [11] it was 7.08 µM (active).

In the case of `CC(=O)[C@H]1CC[C@H]2C3CC[C@H]4C[C@H](O)CC[C@]4(C)C3CC[C@]12C` (stereo partly specified), the Potency entry in [1], in experiment [12], in experiment [13], in [14], in experiment [2] and in [3] was “inactive” each time. In addition, the Potency result in [4], in [5], in experiment [6], in [7], in experiment [8] and in [19] was “inactive” each time. Besides, the Potency result in experiment [20], in experiment [16], in [9], in experiment [10], in experiment [17] and in experiment [18] was “inactive” in each case. In addition, in [11], the Potency result is “inactive”.

As for `CC(C)=CC1C(C(=O)OCc2coc(Cc3ccccc3)c2)C1(C)C` (stereo unspecified), the Potency result in experiment [1], in experiment [12], in [14], in experiment [2], in experiment [3] and in [15] was “inactive” throughout. Further, the Potency result in [6], in experiment [7], in experiment [8], in experiment [19], in experiment [20] and in experiment [16] was “inactive” throughout. The Potency entry in experiment [9], in [10], in experiment [17] and in [18] was “inactive” throughout.
